The list is not random: actives were taken first. Their share in the collection is about 3.3%.
BRCT PPI red: disrupts BRCA1 BRCT binding to phosphoprotein, red fluorophore readout. P38398. BRCT-phosphopeptide binding, red fluorescence polarization. Potency, µM (top dose mostly 76.9 µM), for the others: at the top dose activity change, negative = inhibition, hits mostly inhibitors. actives 0.03% (n = 75,000); note: % is set by controls: 0 for no effect and ±100 for the full control effect
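Rhodamine-labelled pBACH1 10-mer (100 nM) bound to BRCT domain (100 nM) at pH 7.3; compounds incubated 12 min room temperature, polarization read. Free peptide defines full inhibition; unlabelled decapeptide titrated as control.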
Tau fil binding: binders of human tau filaments; P10636; recombinant tau filaments, thioflavin S fluorescence, 15 h; filaments grown with octadecylsulfate alongside compound; Potency, µM (doses to about 57.1 µM), without a hit: at the highest dose activity change, negative = inhibition; actives 2% (n = 71,000);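 note: potency is the fitted concentration of half-maximal effect; % is set by controls: 0 for no effect and ±100 for the full control effect; actives lower thioflavin S fluorescence by blocking filaments or displacing dye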
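Quantitative HTS: thioflavine S signal from ODS-induced tau filaments, excited at 450 nm, emission 510 nm. Conditions: 1 uM tau, 30 uM ODS, 15 h at 37 C, pH 7.4.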
15-hLO inh: blocks human 15-lipoxygenase activity; actives 1.4% (n = 74,000); AID 887; purified 15hLO-1, xylenol orange hydroperoxide absorbance; P16050; Potency, µM (series often up to 57.1 µM), for inactives: at the top dose activity change, negative = inhibition, usual class: inhibitors; note: potency is the fitted concentration of half-maximal effect; % is set by controls: 0 for no effect and ±100 for the full control effect; nearly all actives have a fitted effect of over 55% in size
Target sequence (P16050 whole entry, looked up): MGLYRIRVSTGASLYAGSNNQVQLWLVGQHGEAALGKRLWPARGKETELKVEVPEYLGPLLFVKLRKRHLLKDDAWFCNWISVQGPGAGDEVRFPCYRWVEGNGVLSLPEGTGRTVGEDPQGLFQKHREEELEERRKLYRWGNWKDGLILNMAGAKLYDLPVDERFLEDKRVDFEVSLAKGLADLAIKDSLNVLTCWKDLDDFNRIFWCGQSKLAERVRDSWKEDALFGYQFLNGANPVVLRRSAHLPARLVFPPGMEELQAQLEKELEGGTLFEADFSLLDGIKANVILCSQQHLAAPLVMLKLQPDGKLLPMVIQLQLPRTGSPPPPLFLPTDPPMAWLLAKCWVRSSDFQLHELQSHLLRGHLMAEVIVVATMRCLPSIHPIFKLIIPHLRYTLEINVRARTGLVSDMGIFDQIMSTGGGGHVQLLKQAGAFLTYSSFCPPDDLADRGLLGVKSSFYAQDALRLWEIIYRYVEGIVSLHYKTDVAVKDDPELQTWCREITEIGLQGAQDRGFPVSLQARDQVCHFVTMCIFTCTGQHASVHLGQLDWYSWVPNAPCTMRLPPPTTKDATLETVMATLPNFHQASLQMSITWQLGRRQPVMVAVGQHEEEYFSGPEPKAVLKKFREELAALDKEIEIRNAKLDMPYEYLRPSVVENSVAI
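Hydroperoxide formed from arachidonic acid (50 uM) by purified human 15hLO-1 (40 nM) oxidizes ferrous iron, and the ferric-xylenol orange complex is read at 573 versus 405 nm. Compounds were preincubated 15 min; reaction ran 6 min at room temperature.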
YjeE inh: YjeE (TsaE) inhibition, E. coli | Potency, µM | actives 0.05% (n = 71,000) | AID 605 | P0AF67 | purified YjeE enzyme, qHTS inhibition assay
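Fluorescence polarization of a BODIPY Texas Red–ADP probe (2 uM) bound to purified YjeE (10 uM) was read after 15 min room-temperature incubation with compounds. Loss of polarization marks inhibitors; ADP serves as titrated control.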
BRCT inh green: inhibitors of human BRCA1 BRCT-phosphoprotein interaction (green fluorophore); P38398; BRCA1 BRCT-phosphopeptide binding, green fluorescence polarization; Potency, µM (highest dose often 76.9 µM), inactives show at the highest dose activity change, negative = inhibition, hits mostly inhibitors; actives 0.05% (n = 75,000); AID 875;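 note: potency is the fitted concentration of half-maximal effect; plate controls were peptide without protein for full effect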
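Fluorescence polarization: His-tagged BRCT (~35 kDa BRCA1 C-terminus, 250 nM) bound to 100 nM fluorescein-labeled phosphorylated 10-aa BACH1 peptide, pH 7.3 phosphate buffer with DTT and Tween 20. Compounds incubated 12 min at room temperature; inhibition read as lowered polarization.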
DNA Pol III inh: DNA polymerase III holoenzyme inhibition. actives 0.25% (n = 71,000). Potency, µM (titrated, usually from 57.1 µM), without a hit: at the highest dose activity change, negative = inhibition. AID 603. reconstituted DNA polymerase III holoenzyme replication, biochemical; note: potency is the fitted concentration of half-maximal effect; % is set by controls: 0 for no effect and ±100 for the full control effect
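Reconstituted *E. coli* holoenzyme (0.35 nM Pol III, 1 nM beta, 154 nM SSB, 2 nM primase) was preincubated with compound for 15 min at RT. Synthesis on 1.4 nM ssM13Gori ran 35 min, then was stopped with PicoGreen/EDTA and read as dsDNA fluorescence.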
* marks the source's active call; other numbers are inactive results; i = inactive; ? = inconclusive; nt = not tested or not shown; [ ] = dose if it differs, or a comment. Calls come from the whole dose curve; as a rule, active = well fitted curve in the direction sought with a large enough effect; inconclusive = small, poorly fitted or top-dose-only effect, or another doubt; inactive = no such curve, though single readings can be large; an effect the other way counts as inactive or inconclusive.

SMILES | BRCT PPI red | Tau fil binding | 15-hLO inh | YjeE inh | BRCT inh green | DNA Pol III inh
CCCC[C@H](CC)CN=C(N)NC(N)=NCCCCCCN=C(N)NC(N)=NC[C@@H](CC)CCCC | 1%[34.4 µM] | 168%[25.6 µM] | -5%[25.6 µM] | ? | -1%[34.4 µM] | -8%[25.6 µM]
Cc1ccc(S(=O)(=O)NCc2ccccc2)cc1 | 1% | ? | -2%[25.6 µM] | i | 0% | -1%
COc1cccc2cc(C(C)=O)c(=O)oc12 | 2% | -7% | -4% | i | 0% | -4%
Cn1c(=O)c(C(=O)CN2CCCc3ccccc32)c(N)n(Cc2ccccc2)c1=O | 2% | 25µM* | ? | i | 3% | 1%
COc1ccc(N2CCN(C(=O)C(C)(C)Oc3ccc(Cl)cc3)CC2)cc1 | -1% | 13µM* | ? | i | -3% | 1%
FC(F)(F)c1ccccc1-c1ccc2ncnc(N3CCOCC3)c2c1 | -2% | -19% | ? | i | 10% | -10%
COc1ccc(O[C@H]2C=C[C@@H](c3ccccc3)O[C@@H]2CON=C(C)C)cc1 | 0%[15.4 µM] | nt | 2%[11.4 µM] | nt | 1%[15.4 µM] | nt
Cn1c(=O)c(-c2ccc(Cl)cc2)nc2cnc(N3CCNCC3)nc21 | -1% | 128% | ? | i | -3% | -7%
O=C(Cn1cc2c(n1)CCCC2)N1CCCc2ccccc21 | -3% | 20% | 25µM* | i | -1% | -3%
O=C1CCC(c2ccccc2)=NN1c1nc2ccccc2s1 | 1%[15.4 µM] | 7%[11.4 µM] | 6%[11.4 µM] | i | -4%[15.4 µM] | -8%[11.4 µM]
O=C(O)C1Nc2c(O)cccc2C2C=CCC12 (stereo unspecified) | -19% | 13µM* | ? | i | -13% | 3.2µM*
FC(F)(F)c1cc(-c2ccco2)nc(NCc2cccnc2)n1 | -1% | 20µM* | ? | i | 9% | -15%
NS(=O)(=O)c1ccc(N=Nc2nc3[nH]c(=O)[nH]c(=O)c3[nH]2)cc1 | 0%[15.4 µM] | -1%[11.4 µM] | ? | i | 1%[15.4 µM] | -10%[11.4 µM]
N#CC1=C2SCN(c3ccccc3)CN2C(=O)CC1c1ccccc1Cl (stereo unspecified) | 2% | -23% | ? | i | 0% | -5%
C=C1C=C(Br)C2(OCCCO2)[C@H]2OC12 (stereo partly specified) | 2%[15.4 µM] | nt | 7%[11.4 µM] | nt | -1%[15.4 µM] | nt
CCOC(=O)N1CCC(Nc2c(Nc3ccc(C)c(C)c3)c(=O)c2=O)CC1 | 0% | 20µM* | -15% | i | 1% | -2%
Cc1nc(N)sc1-c1csc(Nc2ccccn2)n1 | 0% | 25µM* | -1% | i | 0% | -3%
O=C(Cc1cc(=O)[nH]c(=O)[nH]1)N1CCC(Cc2ccccc2)CC1 | -1% | 25µM* | -8% | i | 3% | -6%
CSc1nc(-c2ccco2)nn1S(=O)(=O)c1ccc(C)cc1 | -2% | 15% | 25µM* | i | -1% | -2%
COCCNC(=O)c1cc2c(=O)n3cccc(C)c3nc2n(Cc2ccncc2)c1=N | -1% | -6% | 0% | i | 4% | -5%
C=CCOC(=O)c1sc(N2C(=O)c3oc4ccccc4c(=O)c3C2c2ccco2)nc1C (stereo unspecified) | -1% | 10µM* | -11% | i | 1% | -7%
c1ccc2cc(NCNc3ccc4ccccc4c3)ccc2c1 | 0%[15.4 µM] | 2.5µM* | -3%[11.4 µM] | i | 0%[15.4 µM] | -10%[11.4 µM]
C=CCNc1oc(-c2cccc3ccccc23)nc1C#N | 0% | 6% | 0.5µM* | i | 1% | 2%
CC(C)(C)C(=O)[C@H]([C@@H](c1ccccc1)N1CCOCC1)N1CCOCC1 | 0%[15.4 µM] | 7%[11.4 µM] | 10%[11.4 µM] | i | -3%[15.4 µM] | -12%[11.4 µM]
Cc1cc(Cl)cc2c1NC(=O)[C@]21[C@@H]2C(=O)N(Cc3ccccc3)C(=O)[C@@H]2[C@@H]2CCCN21 | 1% | 25µM* | ? | i | 3% | -1%

Screening data: PubChem BioAssay, National Center for Advancing Translational Sciences (NCATS)
